Common to all, as to assay: NCI-60 one-dose screen, 48 h (100 = growth as untreated, 0 = no growth, -100 = all killed)
One assay concerns EKVX NSCLC. Conditions: 10 µM unless noted.
The test system of a further assay is SN12C renal. To be noted: 10 µM unless noted.
For another assay, the system named is UO-31 renal. To be noted: 10 µM unless noted.
The subject of another assay is TK-10 renal. Conditions: 10 µM unless noted.
Another assay has as its system CAKI-1 renal. Conditions: 10 µM unless noted.
The subject of the next assay is A498 renal. Conditions: 10 µM unless noted.
For a further assay, the system named is CCRF-CEM leukemia. To be noted: 10 µM unless noted.
Another assay relates to MOLT-4 leukemia. To be noted: 10 µM unless noted.
A further assay deals with SR leukemia. To be noted: 10 µM unless noted.
Another assay concerns RPMI-8226 leukemia. To be noted: 10 µM unless noted.
The test system of another assay is OVCAR-8 ovarian. Conditions: 10 µM unless noted.
The test system of a further assay is OVCAR-5 ovarian. To be noted: 10 µM unless noted.
A further assay concerns OVCAR-4 ovarian. To be noted: 10 µM unless noted.
The subject of another assay is SK-OV-3 ovarian. Conditions: 10 µM unless noted.
In a further assay the test system is IGROV1 ovarian. To be noted: 10 µM unless noted.
A further assay relates to OVCAR-3 ovarian. Conditions: 10 µM unless noted.
The next assay relates to ACHN renal. Conditions: 10 µM unless noted.
In a further assay the test system is NCI/ADR-RES ovarian. To be noted: 10 µM unless noted.
In a further assay the test system is HS 578T breast. To be noted: 10 µM.

About 83,000 compounds went through this panel and 20% of them were active in at least one assay; those are over-represented in the sample as a whole.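 Step 1: grow cells in 96-well plates. Step 2: add test compound at a single concentration. Step 3: incubate 48 h. Step 4: record percent growth.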 Values without a mark were called inactive. Calls of active or inactive are those of the source. How the source made its calls: active means growth percent below 10; inactive means the rest.

`C/C(=C(/c1ccc(Cl)cc1)c1ccc(OCCN2CCCCCC2)cc1)c1ccccc1`: the growth was 70.2% in the assay with EKVX NSCLC; 87.6% with SN12C renal; 70.9% in the assay on UO-31 renal; 101% with TK-10 renal; 96.9% with CAKI-1 renal; 86% with A498 renal. Moreover, the growth is 68.9% in the assay with CCRF-CEM leukemia; 82% in the assay on MOLT-4 leukemia; 18% in the assay on SR leukemia; 70.2% with RPMI-8226 leukemia; 89% in the assay on OVCAR-8 ovarian; 69.6% in the assay with OVCAR-5 ovarian. Further, the growth with OVCAR-4 ovarian is 73.5%; in the assay on SK-OV-3 ovarian, 113%; in the assay with IGROV1 ovarian, 74.1%; in the assay on OVCAR-3 ovarian, 89.6%.
Turning to `CNC(=O)c1nn(C)c2c1C(C)(C)Cc1cnc(Nc3ccc(N4CCN(C)CC4)cc3)nc1-2`, the growth in the assay on EKVX NSCLC was 5.74% (active); in the assay with SN12C renal, 11.3%; in the assay with UO-31 renal, -8.73% (active); in the assay with TK-10 renal, -12.5% (active); in the assay with ACHN renal, 9.62% (active); in the assay with CAKI-1 renal it was 7.68% (active). Besides, the growth was 10.4% in the assay with CCRF-CEM leukemia; 2.29% (active) with MOLT-4 leukemia; -1.85% (active) in the assay on SR leukemia; 0.421% (active) in the assay with RPMI-8226 leukemia; 8.9% (active) in the assay on OVCAR-8 ovarian; 9.13% (active) in the assay on OVCAR-5 ovarian. Further, the growth with OVCAR-4 ovarian is 12.9%; in the assay with SK-OV-3 ovarian it was -16.9% (active); in the assay on IGROV1 ovarian, 2.47% (active); in the assay with OVCAR-3 ovarian it was 20.7%; with NCI/ADR-RES ovarian, 9.88% (active).
As to `COc1cc2c(Oc3ccc(NC(=O)C4(C(=O)Nc5ccc(F)cc5)CC4)cc3F)ccnc2cc1OCCCN1CCOCC1`, the growth is 25.9% with EKVX NSCLC; 14.5% in the assay on SN12C renal; -74.4% (active) in the assay with UO-31 renal; -5.46% (active) with TK-10 renal; -69% (active) in the assay with CAKI-1 renal; -92.4% (active) in the assay with A498 renal. The growth in the assay with CCRF-CEM leukemia was -3.58% (active); with MOLT-4 leukemia, -9.06% (active); with SR leukemia, -16.7% (active); in the assay with RPMI-8226 leukemia it was 10.3%; in the assay on OVCAR-8 ovarian, 26.8%; in the assay on OVCAR-5 ovarian, 11.7%. The growth in the assay with OVCAR-4 ovarian is 32.1%; in the assay on SK-OV-3 ovarian, -13.8% (active); in the assay on IGROV1 ovarian it was -34.7% (active); with OVCAR-3 ovarian, 46.5%; in the assay on NCI/ADR-RES ovarian, 9.62% (active).
As to `CCOc1cccc(/C=N/NC(=O)c2ccccc2Nc2ccnc(C(F)(F)F)c2)c1O`, the growth with EKVX NSCLC was 10.6%; in the assay on SN12C renal it was 27.2%; in the assay on UO-31 renal it was -15.1% (active); in the assay with TK-10 renal, 23.5%; in the assay on CAKI-1 renal, 4.57% (active); in the assay with A498 renal, -10.8% (active). The growth in the assay on CCRF-CEM leukemia was -37.3% (active); in the assay on MOLT-4 leukemia, -10.9% (active); in the assay on SR leukemia it was -20.1% (active); in the assay on RPMI-8226 leukemia, -19.7% (active); in the assay on OVCAR-8 ovarian it was 20.7%; with OVCAR-5 ovarian it was 13%. Moreover, the growth in the assay with OVCAR-4 ovarian was 25%; with SK-OV-3 ovarian, 8.43% (active); in the assay on IGROV1 ovarian, -13.8% (active); with OVCAR-3 ovarian, 31.5%; with HS 578T breast it was 39.2%; in the assay with NCI/ADR-RES ovarian, -0.31% (active).
As for `O=C(Nc1cn[nH]c1-c1nc2ccc(CN3CCOCC3)cc2[nH]1)NC1CC1`, the growth with EKVX NSCLC is 68.5%; in the assay with SN12C renal, 17%; in the assay on UO-31 renal, -22.1% (active); in the assay on TK-10 renal it was 44%; in the assay on CAKI-1 renal, 23.2%; with A498 renal, -15.5% (active). The growth in the assay on MOLT-4 leukemia is -5.45% (active); with SR leukemia it was -11.9% (active); in the assay with RPMI-8226 leukemia, 108%; in the assay with OVCAR-8 ovarian, 28.7%; in the assay on OVCAR-5 ovarian, 22.5%; in the assay with OVCAR-4 ovarian, 78.5%. Also, the growth with SK-OV-3 ovarian is -5.97% (active); in the assay on IGROV1 ovarian it was 9.49% (active); with OVCAR-3 ovarian, 11.7%; in the assay with NCI/ADR-RES ovarian it was 76.3%.
As for `NC(=O)c1c(OCc2c(F)cc(Br)cc2F)nsc1NC(=O)NCCCCN1CCCC1`, the growth in the assay on EKVX NSCLC was 4.31% (active); with SN12C renal, 0.752% (active); with UO-31 renal it was -76.8% (active); with TK-10 renal, -1.76% (active); in the assay on ACHN renal, -29.7% (active); in the assay on CAKI-1 renal it was -26.2% (active). The growth in the assay with CCRF-CEM leukemia was 2.77% (active); in the assay on MOLT-4 leukemia it was -16.4% (active); in the assay on SR leukemia it was -34.4% (active); with RPMI-8226 leukemia, -26.3% (active); with OVCAR-8 ovarian it was 19.4%; in the assay on OVCAR-5 ovarian, -14.8% (active). Moreover, the growth was -41.6% (active) in the assay with OVCAR-4 ovarian; 52.2% with SK-OV-3 ovarian; -32.4% (active) with IGROV1 ovarian; -34.1% (active) with OVCAR-3 ovarian; 20.2% in the assay on NCI/ADR-RES ovarian.
`CCCCCCCCCNCCCCCCCCC`: the growth was 81.9% in the assay with EKVX NSCLC; 59.5% with SN12C renal; 36.4% with UO-31 renal; 70.4% in the assay with TK-10 renal; 42% in the assay with CAKI-1 renal; 88.9% in the assay with A498 renal. Besides, the growth is 49.7% with MOLT-4 leukemia; -22.9% (active) in the assay on SR leukemia; -22.4% (active) with RPMI-8226 leukemia; 73.5% in the assay on OVCAR-8 ovarian; 63.5% in the assay on OVCAR-5 ovarian; 29.2% in the assay on OVCAR-4 ovarian. For the same compound, the growth is 92.6% in the assay on SK-OV-3 ovarian; 50.8% in the assay with IGROV1 ovarian; 86% in the assay with OVCAR-3 ovarian; 83.7% in the assay with HS 578T breast; 68.3% in the assay with NCI/ADR-RES ovarian.
For `C=CCCCOC1[C@H](OCc2ccccc2)C(OCc2ccccc2)C(OC)O[C@@H]1CNC(=O)c1cccc(I)c1` (stereo partly specified), the growth is 36.3% in the assay with EKVX NSCLC; 38.7% in the assay with SN12C renal; 35.4% with UO-31 renal; 32.9% with ACHN renal; 38.3% in the assay on CAKI-1 renal; 71.2% in the assay with A498 renal. Moreover, the growth with CCRF-CEM leukemia was 13.8%; with MOLT-4 leukemia it was 20.4%; in the assay with SR leukemia it was 26.7%; in the assay with RPMI-8226 leukemia, 8.34% (active); with OVCAR-8 ovarian it was 51.8%; in the assay with OVCAR-5 ovarian it was 69%. In addition, the growth is 22.6% in the assay with OVCAR-4 ovarian; 45.5% in the assay with SK-OV-3 ovarian; 43.2% in the assay with IGROV1 ovarian; 50.1% with OVCAR-3 ovarian; 79.7% in the assay with HS 578T breast; 25.9% in the assay on NCI/ADR-RES ovarian.

For the origin of these results see PubChem BioAssay (NCI).
